# From PubChem BioAssay AID1159524 (National Center for Advancing Translational Sciences (NCATS), 2015)
# About 5,100 (1.2%) of roughly 410,000 compounds were called active. Another 8% or so got no clear call; they are omitted. Calls come from the whole dose curve; tested in HEK293T cells. The list comes from a sample in which actives are over-represented; it also holds similar structures and randomly drawn compounds.
# Experiment: High Throughput Screening for Foot and Mouth Disease Virus Antivirals; note: read-out not given here; nearly all actives have a fitted effect of over 45% in size
# Details: FMDV antiviral cell-based qHTS; series mostly up to 57.9 µM; activity change, negative = inhibition: at the top concentration
# % is set by controls: 0 for no effect and ±100 for the full control effect; potency is the fitted concentration of half-maximal effect.
Structure (SMILES),"activity change, negative = inhibition",Potency
CCCCCCCCCCCCn1ccc(=N)cc1,–,17.8 µM (active)
CC(C)CCn1c(=O)c2c(nc3n2CCCN3Cc2ccccc2)n(C)c1=O,-24.9% (inactive),–
Cc1ccccc1CNC(=O)c1cccc(NC(=O)c2nsc3ccccc23)c1,11.9% (inactive),–
O=C(CSc1oc(-c2ccc(F)cc2)nc1S(=O)(=O)c1ccc(Br)cc1)NC1CCCCC1,-1.69% (inactive),–
COc1ccccc1C(=O)Nc1c(C(=O)Nc2ccc(C)cc2)oc2ccccc12,-7.71% (inactive),–
Cc1nc2cnc(Oc3cccc(Cl)c3)nc2n(C2CC2)c1=O,-18.7% (inactive),–
Cc1cccc(C(=O)OC(C)C(=O)NC2CCCc3ccccc32)c1O (stereo not drawn),18.9% (inactive),–
CCOc1ccc(N(CC)C(=O)c2noc3c2COc2ccc(C)cc2-3)cc1,-9.48% (inactive),–
CCCOc1ccc(NC(=O)CC2C(=O)N(c3ccccc3)C(=O)N2Cc2ccco2)cc1 (stereo not drawn),-9.1% (inactive),–
O=C(CSc1nc2c(c(=O)[nH]1)CN(Cc1ccc3c(c1)OCO3)CC2)Nc1cc(F)ccc1F,6.05% (inactive),–
CC(C)c1nnc(NC(=O)COC(=O)/C=C/c2ccc([N+](=O)[O-])cc2)s1,-20.7% (inactive),–
COc1cccc(N2CCN(S(=O)(=O)c3ccc4c(c3)CCCN4C(C)=O)CC2)c1,-29.2% (inactive),–
Cc1cccc(-n2c(SCC(N)=O)nc3c(oc4ccccc43)c2=O)c1,0% (inactive),–
COc1ccc(CNc2ncncc2-c2ccccc2C)c(OC)c1,-20.2% (inactive),–
CCC1CCCCN1S(=O)(=O)c1ccc(NC(=O)c2cc(=O)c3ccccc3o2)cc1 (stereo not drawn),–,20 µM (active)
Cc1ccc(NC(=O)c2nc(S(=O)(=O)Cc3cccc(C)c3)ncc2Cl)cc1,–,25.1 µM (active)
COc1cccc(NC(=S)C(C#N)=C2N(C)c3ccccc3N2C)c1,5.09% (inactive),–
CCOC(=O)CN(C(=O)COc1nc(C)cc(C)c1C#N)c1ccc(Cl)cc1,-18.7% (inactive),–
Cn1c(=O)c([N+](=O)[O-])c(Oc2ccccc2)c2ccccc21,–,28.2 µM (active)
Cc1ccc(CNC(=O)Cn2c(=O)ccc3cc(S(=O)(=O)N4CCCC4)ccc32)cc1,-21.1% (inactive),–
Cc1ccccc1C(CC(=O)c1cccs1)C(C#N)C#N (stereo not drawn),–,11.2 µM (active)

Structure (SMILES),"activity change, negative = inhibition",Potency
CN1/C(=C\C=C2\N=C(c3ccc(F)cc3)OC2=O)C(C)(C)c2ccccc21,-28.5% (inactive),–
COc1ccccc1C1CN(CCNC(=O)C2=CCCC2)Cc2ccccc2O1 (stereo not drawn),34.4% (inactive),–
c1ccc(Cc2nn3c(Cn4cnc5ccccc54)nnc3s2)cc1,–,14.1 µM (active)
CN(C)c1ncc2nc(-c3ccc(F)cc3)c(=O)n(Cc3ccc(F)cc3)c2n1,-0.807% (inactive),–
CC1O[C@@H](Oc2c(-c3ccc(O)c(O)c3)oc3cc(O)cc(O)c3c2=O)C(O)C(O)C1O (stereo partly drawn),-2.06% (inactive),–
CCOC(=O)c1c(C)[nH]c(C)c1S(=O)(=O)N1CCC(C(=O)Nc2ccc(C)c(Cl)c2)CC1,-14.6% (inactive),–
CCN(CCCNC(=O)Cn1ncc2c([nH]c3ccccc32)c1=O)c1cccc(C)c1,-8.64% (inactive),–
Cc1ccc(OCCSc2nc(C)c(Cc3ccccc3)c(=O)[nH]2)cc1,-10.9% (inactive),–
O=C(NC(=S)NC1CCSC1=O)c1ccccc1F (stereo not drawn),48.4% (inactive),–
COc1ccc(-c2ccc(Nc3ccc(S(=O)(=O)N4CCCC4)cc3)nn2)cc1OC,–,14.1 µM (active)
COc1ncc2nc(-c3ccc(Cl)cc3)c(=O)n(C)c2n1,9.77% (inactive),–
O=C(Nc1ccc2nc(SCCOc3ccccc3Cl)sc2c1)c1ccco1,-20.6% (inactive),–
COc1ccc(CCC(=O)c2c(O)cc(OC3OC(CO)C(O)C(O)C3O[C@@H]3OC(C)C(O)C(O)C3O)cc2O)cc1O (stereo partly drawn),7.43% (inactive),–
COc1ccc(C)cc1N1C(=O)[C@@H]2C[C@H]1CN2Cc1cccc(OC)c1O,-3.08% (inactive),–
Cc1ccc(COC(=O)CN2C(=O)NC3(CCCC3)C2=O)cc1,1.27% (inactive),–
Cc1cccc(NC(=O)Cn2cc(S(=O)(=O)Cc3ccccc3Cl)c3ccccc32)c1,-1.97% (inactive),–
c1ccc(-c2cnc(CN3CCN(c4ccccc4)CC3)o2)cc1,7.04% (inactive),–
CCCCCc1c(Cc2ccccc2)ncn1CCc1ccccc1OC,–,35.5 µM (active)
Cc1cccc(CNC(=O)c2cnn(-c3nccc(-c4ccccc4F)n3)c2C2CC2)n1,-10.1% (inactive),–
CC(O)(c1cccc(F)c1)c1nc(-c2ccc3c(c2)OCO3)cs1 (stereo not drawn),-19.4% (inactive),–
CCCC(=O)Nc1ccc(C(=O)N/N=C/c2ccc[nH]2)cc1,–,28.2 µM (active)

Structure (SMILES),"activity change, negative = inhibition",Potency
CCCCCCCCCCCC(=O)O[C@H](CC(=O)O)C[N+](C)(C)C,-1.5% (inactive),–
COc1ccc(NC(C)=O)cc1NC(=O)CN1CCN(C2c3ccccc3-c3ccccc32)CC1,–,31.6 µM (active)
Cn1nnnc1SCCCNCc1cccc(OCc2ccc(Cl)cc2)c1,-12.9% (inactive),–
CC(C)(c1ccc(OC[C@@H]2CO2)cc1)c1ccc(OC[C@H]2CO2)cc1,-6.2% (inactive),–
COc1cccc(C(=O)Nc2c3c(nn2-c2cccc(C)c2C)CS(=O)(=O)C3)c1OC,-29.6% (inactive),–
CN1CCN(c2ncc3nc(-c4ccc(Cl)cc4)c(=O)n(-c4ccccc4)c3n2)CC1,0.45% (inactive),–
COc1ccc(-n2c(CNC(=O)c3cc(C(F)(F)F)ccc3Cl)nnc2SC)cc1,–,inactive
Cc1ccc(NC(=O)COc2coc(CN3CCc4ccccc4C3)cc2=O)cc1Cl,-22.8% (inactive),–
O=C1CC(c2nnc(Cc3ccc(Cl)cc3)o2)CN1c1ccccc1 (stereo not drawn),1.46% (inactive),–
Cc1sc2nc(-c3ccccc3F)oc(=O)c2c1C,9.65% (inactive),–
Cc1cccc(NC(=O)Cn2c(C(F)(F)F)nc3ccccc32)c1C,-0.0408% (inactive),–
Cn1c(=O)[nH]c(=O)c2c1nc(Br)n2CCCCSc1nc2ccccc2o1,–,35.5 µM (active)
COc1ccc(-c2[nH]c3c(c2-c2c(-n4cccc4)n(C)c(=O)n(C)c2=O)c(=O)n(C)c(=O)n3C)cc1,-8.33% (inactive),–
COc1ccc(NC(=O)CSc2nccn2C2CCCC2)cc1OC,-3.75% (inactive),–
CCCCOC(=O)CNc1nnc(SCC(=O)OCC)[nH]c1=O,–,39.8 µM (active)
COCCNC(=S)N/N=C/c1c(C)[nH]c2ccccc12,–,20 µM (active)
C/C=C(\C)C(=O)OC1C(OC(=O)C2(C)OC2C)c2cc3ccc(=O)oc3cc2OC1(C)C (stereo not drawn),0% (inactive),–
CC(C)c1cnc(NC(=O)Cc2ccccc2)s1,-5.87% (inactive),–
Cc1[nH]c2c(C(=O)NCC3Cc4cccc(-c5cccnc5)c4O3)cccc2c1C (stereo not drawn),12.1% (inactive),–
CC(=O)c1ccc(NC(=O)CCc2nc(-c3ccc(C)cc3)no2)cc1,-17.7% (inactive),–
Cc1ccc(Cn2cc(CN3CC(N4CCN(C)CC4)CS3(=O)=O)nn2)cc1 (stereo not drawn),-21.6% (inactive),–
